Reference: PubChem BioAssay (Tox21)
Records with an inconclusive call do not appear. A call without a number means that no potency is given here. Calls of active or inactive are those of the source. Calls follow the shape of the dose curve; as a rule, active = well fitted cell-killing curve with a large enough effect in the repeat runs; inconclusive = weak or mixed curves, or effect the other way; inactive = flat fitted curve, though single readings scatter.

Experiment: cAMP Responsive Elements (CRE) small molecule agonists, cell-based qHTS assay: qHTS cell viability counter screen (AID 2060914);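 also: viability read after 3 h of compound exposure; nearly all actives have a fitted effect of over 50% in size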
Settings: CRE-bla HEK293T viability, CellTiter-Glo luminescence, 5 h; series mostly up to 92.4 µM
Excerpt: National Center for Advancing Translational Sciences [NCATS]
Division of Preclinical Innovation [DPI]
U.S. Environmental Protection Agency [EPA]
National Institutes of Environmental Health Sciences [NIEHS]
National Toxicology Program [NTP]
U.S. Food and Drug Administration [FDA]
CREB (cyclic-AMP Responsive Element Binding Protein) is a cellular transcription factor. It binds to certain DNA sequences called cAMP Responsive Elements (CRE) and regulates the transcription of the genes. […] This cell line can be used to find agonists/antagonists of the cyclic AMP signaling pathway. The activation of the report gene under culture conditions can be detected by fluorescence intensity. This cell line has been used to screen the Tox21 10K compound library to identify agonists that induce oxidative stress. The cytotoxicity of the Tox21 compound library against the CRE-bla cell line was tested in parallel by measuring the cell viability using CellTiter-Glo assay (Promega, Madison, WI) in the same wells.
Tox21 Assay Protocol Summary:
CRE-bla Hek 293T cells were suspended in assay medium (DMEM containing 10% dialyzed FBS, 0.1 mM NEAA, 1 mM sodium pyruvate and 25 mM HEPES) and dispensed at 2,000 cells/5 uL /well into 1536-well black wall/clear bottom plates using a Multidrop Combi (ThermoFisher Scientific, Waltham, MA) dispenser. After the assay plates were incubated at 37 C/5% CO2 for 18 hrs, 23 nL of compounds dissolved in DMSO, positive controls or DMSO only was transferred to the assay plate by a pintool workstation (Kalypsys, San Diego, CA). After the plates were incubated at 37 C/5% CO2 for 3 hrs, 1 uL of LiveBLAzer B/G FRET substrate (Invitrogen, Carlsbad, CA) was added to each well using Bioraptr Flying Reagent Dispenser (FRD, Aurora Discovery, San Diego, CA). The plates were incubated at room temperature for 2 h, then fluorescence intensities were measured using an Envision plate reader (PerkinElmer, Shelton, CT) at Excitation 405nm, Emission 460nm and 530nm. The % activity was determined from the ratio of 460nm/530nm. For cell viability readout that measures cytotoxicity, 4 uL /well of CellTiter-Glo reagent was added into the assay plates using Bioraptr FRD. After 30 min incubation at room temperature, the luminescence intensity in the assay plates was measured using a ViewLux (PerkinElmer, Shelton, CT) plate reader.

SMILES	Potency	activity change, negative = cytotoxicity
Cc1ccccc1N=C(N)N=C(N)N	inactive	
Nc1ccc(F)cc1	inactive	
CSc1ccc(O)cc1C	inactive	
NCCCNCCSP(=O)(O)O		3.53% [at 8.39 µM] (inactive)
C[N+](C)(C)CCCCCC[N+](C)(C)C	inactive	
S=C([S-])NCCNC(=S)[S-].[Mn+2]	inactive	
c1ccc(C(O[C@H]2CCCN(CCc3ccc4c(c3)OCO4)C2)c2ccccc2)cc1	inactive	
CCCCCCCCCCO	inactive	
CCCCCCCC(=O)OCCCCCC	inactive	
COc1nccnc1CC(C)C	inactive	
Cc1cccc2cccnc12	inactive	
CN(C)CCN1C(=O)c2ccccc2N(C)c2ccccc21	inactive	
O=c1c2ccccc2nnn1CCl	inactive	
Nc1ccc(N=Nc2ccccc2)c(N)n1	inactive	
Cc1c(O)cccc1O	inactive	
CCOc1cc(OCC)c(C(C)=O)cc1OCC	inactive	
Cc1cccc(N(C)C)c1	inactive	
CC/C=C\CCCCCO	inactive	
CC(C)CC=O	inactive	
CCCCCCCCCCCCCCCCO	inactive	

SMILES	Potency	activity change, negative = cytotoxicity
CCCCCCCCCCCCCOC(=O)CCSCCC(=O)OCCCCCCCCCCCCC		-4.92% [at 18.9 µM] (inactive)
COC(=O)[C@H]1[C@H]2C[C@@H]3c4[nH]c5cc(OC)ccc5c4CCN3C[C@H]2C[C@@H](OC(=O)/C=C/c2ccc(O)c(OC)c2)[C@@H]1OC	inactive	
COC(=O)CC(=O)C(C)(C)C	inactive	
C=CCCCCCCCC	inactive	
O=C(O)C(=O)Cc1c[nH]c2ccccc12	inactive	
CC(C)(O)CCc1ccccc1	inactive	
CC(C)OB(OC(C)C)OC(C)C	inactive	
CC(=O)/C=C/C1C(C)=CCCC1(C)C (stereo not given)	inactive	
CS(=O)(=O)c1ccc([C@@H](C[C@H]2CCC(=O)C2)C(=O)Nc2cnccn2)cc1Cl	inactive	
CCCCN1C[C@H](O)[C@@H](O)[C@H](O)[C@H]1CO	inactive	
O=C(O)Cc1cccc2ccccc12	inactive	
c1ccc2ccccc2c1	inactive	
CC[C@@]1(O)C(=O)OCc2c1cc1n(c2=O)Cc2c-1nc1ccccc1c2/C=N/OC(C)(C)C	inactive	
CC1=CC(=O)CC(C)(C)C1(O)/C=C/C(C)=C\C(=O)O (stereo not given)	inactive	
Nc1nc(Cl)nc2c1ncn2[C@H]1C[C@H](O)[C@@H](CO)O1	inactive	
O=C1NC2CCCCN2C12CCN(CCCN1c3ccccc3CCc3ccc(Cl)cc31)CC2 (stereo not given)	inactive	
O=NN(CCCl)C(=O)NC1CCCCC1	inactive	
c1coc(Cn2cccc2)c1	inactive	
O=C(NCCO[N+](=O)[O-])c1cccnc1	inactive	
COc1cc(OC)nc(O[C@H](C(=O)O)C(OC)(c2ccccc2)c2ccccc2)n1	inactive	
